From PubChem BioAssay AID1626 (SRMLSC, 2009)
Among all 220,000 compounds or so, about 2,000 (0.91%) were called active. Inconclusive results (about 2%) are left out. Rule as the data show it: inconclusive = inhibition above about 80% without an active follow-up result; inactive = below that; test concentration not stated here. Only a sample is shown. Potency and affinity values are given separately.

Assay: M. tuberculosis H37Rv growth inhibitors, H37Rv strain (AID 1626);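 also: bacteria incubated seven days before Alamar blue readout; 0% = bacteria only wells and 100% = bacteria with antibiotic wells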
Conditions: active compounds read high, concentration not given here

| SMILES | inhibition |
| --- | --- |
| CC(OC(=O)c1ccc(Cl)c(S(=O)(=O)Nc2ccc(F)cc2)c1)C(=O)NC(N)=O (centres undefined) | -1.89% (inactive) |
| CCn1c(NN=O)nc2ccccc21 | 3.63% (inactive) |
| CC(=O)C1=C(C)NC(=O)NC1c1cccs1 (centres undefined) | -8.1% (inactive) |
| COc1cc(/C=C(\C#N)c2ccccn2)ccc1OCC(=O)Nc1ccc(Br)cc1 | -1.03% (inactive) |
| C#CC1(NC(=O)NC(C)(C)C)CCCCC1 | 2.25% (inactive) |
| COc1ccccc1NC(=O)COC(=O)c1cnc(C)cn1 | 0.5% (inactive) |
| CCc1cc(C(c2cccc(OC)c2)N2CCOCC2)c(NC(=O)c2ccccc2)s1 (centres undefined) | 2.32% (inactive) |
| CCOC(=O)C1(CC/C(C)=N\NC(N)=O)CC(C)(C)OC1=O (centres undefined) | -7.16% (inactive) |
| Cc1nnc(C)n1/N=C/c1cccc(Oc2ccccc2)c1 | 5.69% (inactive) |
| COC(=O)c1ccsc1NC(=O)C1=COCCO1 | 2.57% (inactive) |
| CNc1nc(C23CC4CC(CC(C4)C2)C3)cs1 | 2.54% (inactive) |
| O=C(NCc1ccccc1)C(=O)Nc1nc(C23CC4CC(CC(C4)C2)C3)cs1 | 6.64% (inactive) |
| CCn1c(SCC(=O)Nc2ccccc2C(=O)OC)nnc1-c1cccc(C)c1 | -2.01% (inactive) |
| CN(C)CCCn1c(NC(=O)C2CCCCC2)nc2ccccc21 | 3.22% (inactive) |
| O=C(Nc1nc2ccccc2n1CCN1CCCC1)C1CCCCC1 | -3.71% (inactive) |
| CCCCn1c(NC(=S)Nc2ccccc2)nc2ccccc21 | 9.5% (inactive) |
| O=C(Nc1nc2ccccc2n1CCN1CCCCC1)C1CCCCC1 | 4.2% (inactive) |
| O=C(Cc1ccccc1)Nc1cccc(N2CCCC2)c1 | 2.44% (inactive) |
| Cc1nnc(NN)n(N)c1=O | -3.11% (inactive) |
| CCCCOc1ccc(C(=O)N/C(=C/C=C/c2ccccc2)C(=O)O)cc1 | -8.39% (inactive) |
| O=C(N/C(=C/C=C\c1ccccc1)C(=O)N1CCOCC1)c1ccc(Br)cc1 | 64.4% (inactive) |
| CCC(=O)Nc1ccc(NC(=S)NC(=O)c2cc3ccccc3o2)cc1 | 15.4% (inactive) |
| Cc1ccc(S(=O)(=O)NCC(=O)N(CC(=O)NCC2CCCO2)Cc2ccco2)cc1 (centres undefined) | 11.1% (inactive) |
| Cc1ccc(OC(=O)c2ccc(N3CCOCC3)c([N+](=O)[O-])c2)cc1 | 54.1% (inactive) |
| O=C(Nc1ccccc1N1CCOCC1)c1ccc(N2CCOCC2)c([N+](=O)[O-])c1 | 6.98% (inactive) |

| SMILES | inhibition |
| --- | --- |
| O=C(O)c1ccccc1C(=O)c1ccc(N2CCOCC2)c([N+](=O)[O-])c1 | 3.64% (inactive) |
| O=[N+]([O-])c1cc(Cl)ccc1N1CCOCC1 | -3.75% (inactive) |
| O=C(OCC(=O)N1CCOCC1)c1ccc(N2CCOCC2)c([N+](=O)[O-])c1 | -0.57% (inactive) |
| COc1ccc(C(=O)c2ccc(N3CCOCC3)c([N+](=O)[O-])c2)cc1 | -2.74% (inactive) |
| Cc1sc(NC(=O)CSc2nnc(-c3ccccc3)o2)c(C#N)c1C | -2.26% (inactive) |
| CCOc1ccc(NC(=O)CC2SC(N)=NC2=O)c([N+](=O)[O-])c1 (centres undefined) | 2.3% (inactive) |
| COC(=O)c1ccc(NC(=O)CN2C(=O)C3C4C=CC(C4)C3C2=O)cc1 (centres undefined) | 1.35% (inactive) |
| COc1ccc(C(=O)CCNc2cccc(Cl)c2)cc1 | 10.7% (inactive) |
| Cc1ccc(NCCC(=O)c2cccs2)cc1C | 74.8% (inactive) |
| O=C(CCNc1cc(Cl)cc(Cl)c1)c1cccs1 | 74.2% (inactive) |
| Cc1ccc(NC(=O)COC(=O)CCC(=O)c2cccs2)cc1 | -6.9% (inactive) |
| COc1ccc(C(=O)CNc2ccccc2C#N)cc1 | 3.5% (inactive) |
| COc1ccc(C(=O)CNc2ccccc2CO)cc1 | -0.7% (inactive) |
| Cc1ccc(NC(=O)CCC(=O)c2cccs2)cc1 | 1.21% (inactive) |
| CCCOc1ccc(C(=O)CCNc2ccc(C)c(Cl)c2)cc1 | 69.1% (inactive) |
| CCOc1ccc(-c2nn(-c3ccccc3)cc2/C=C2\SC(=S)N(Cc3ccco3)C2=O)cc1 | -2.18% (inactive) |
| COc1ccccc1C1=NC(c2ccc(C)cc2)N=C1C (centres undefined) | 7.88% (inactive) |
| COc1ccc(N2C(=O)C3NN=C(C(=O)OCc4ccccc4)C3C2=O)cc1 (centres undefined) | 1.18% (inactive) |
| Cc1cccc(NC(=S)N(CCN(C)C)Cc2cc3cccc(C)c3[nH]c2=O)c1 | 12.2% (inactive) |
| CSC1=NC(C)(C)C=C(/C=C/c2ccc(Cl)cc2)N1 | -4.38% (inactive) |
| Cc1c(C(=O)N2CCN(C)CC2)oc2ccc(S(=O)(=O)N3CCOCC3)cc12 | -4.68% (inactive) |
| Cc1cc(C(=O)NC(C)c2ccncc2)no1 (centres undefined) | -9.57% (inactive) |
| CCn1c2c(c(C)cc1=O)C(=O)CC(C)(C)C2 | -1.17% (inactive) |
| CC(=O)c1ccc(N2Cc3ccccc3C3(CCOCC3)C2=N)cc1 | -1.43% (inactive) |
| COc1ccccc1CC(=O)NC1CCCc2ccccc21 (centres undefined) | 1.93% (inactive) |

| SMILES | inhibition |
| --- | --- |
| Cc1cc(Nc2ccc3c(c2)OCCO3)n2nc(C)nc2n1 | 1.27% (inactive) |
| CCOC(=O)C1=Nc2ccccc2/C1=C\c1c(O)n(C)c(=O)n(C)c1=O | -4.93% (inactive) |
| CCOC(=O)C(=O)Nc1ccccc1C(=O)OCC | -3.74% (inactive) |
| CC(=O)Nc1cc(C(F)(F)F)ccc1OCC1CCCO1 (centres undefined) | 4.74% (inactive) |
| Cc1ccc(-c2cc(C(F)(F)F)n3ncc(C(=O)N4CCCCC4c4cccnc4)c3n2)cc1 (centres undefined) | 9.06% (inactive) |
| COc1cccc(-c2cc(C(F)(F)F)n3nc(C(=O)N4CCCCC4c4cccnc4)cc3n2)c1 (centres undefined) | -1.53% (inactive) |
| CCN1CCN(C(=S)Nc2ccsc2C(=O)OC)CC1 | 2.48% (inactive) |
| COc1ccc(CCNC(=O)COC(=O)COc2ccc(C#N)cc2)cc1 | 3.53% (inactive) |
| O=C(Nc1nnc(Cc2ccccc2)s1)c1cccs1 | -2.7% (inactive) |
| Cc1ccc(Cc2cnc(NC(=O)c3ccco3)s2)cc1 | -0.28% (inactive) |
| O=C(Nc1nnc(Cc2ccc(Cl)cc2)s1)c1cccs1 | -8% (inactive) |
| O=C(Nc1nnc(CCc2ccccc2)s1)c1cccs1 | -0.19% (inactive) |
| CCOC(=O)c1oc2cccc(O)c2c1CN1CCOCC1 | 1.91% (inactive) |
| CC(=N/O)/C(=N\O)c1ccc(C)o1 | 5.71% (inactive) |
| O=C1CC(N2CCN(Cc3ccc4c(c3)OCO4)CC2)C(=O)N1c1cccc2ccccc12 (centres undefined) | -7.76% (inactive) |
| CCOC(=O)c1c(NC(=O)COC(=O)c2cc(OC)c(OC)cc2[N+](=O)[O-])sc(C)c1C | 0.78% (inactive) |
| O=C(Nc1ccc(Cl)cc1)N1CCCC1 | 1.26% (inactive) |
| O=C(Nc1cccc(Cl)c1)N1CCCC1 | -2.82% (inactive) |
| N#Cc1c(-c2ccc(Cl)cc2Cl)nc2n(c1=O)CCS2 | -1.19% (inactive) |
| O=C(Cn1cnc2c(nnn2-c2ccccc2)c1=O)N1CCOCC1 | 3.36% (inactive) |
| CCOc1ccc(-n2c(C)nc3c(cnn3-c3ccc(Cl)cc3)c2=O)cc1 | -1.94% (inactive) |
| Cc1ccc(OCC(=O)Nc2ccc(N3CCN(C(=O)c4ccc(C)cc4)CC3)cc2)cc1 | -3.04% (inactive) |
| Cc1ccccc1OCC(=O)Nc1ccc(N2CCN(S(C)(=O)=O)CC2)cc1 | -6.69% (inactive) |
| CCOC(=O)N1CCN(c2cc(C)nc3nc(C)nn23)CC1 | -2.69% (inactive) |
| CSc1cccc(NC(=O)CSc2ccc(C)cc2)c1 | 52.9% (inactive) |

| SMILES | inhibition |
| --- | --- |
| CCSCc1nnc(SCC(=O)Nc2cccc(C(C)=O)c2)n1C | -4.22% (inactive) |
| CCSCc1nnc(SCC(=O)Nc2ccc(OC)cc2)n1C | 7.37% (inactive) |
| COc1cccc(NC(=O)CSc2nnc(C)s2)c1 | -3.98% (inactive) |
| Nn1c(CN2CCCCC2)nc2ccccc2c1=O | 4.4% (inactive) |
| Cc1csc(NC(=O)CS(=O)(=O)c2ccccc2)n1 | -3.27% (inactive) |
| O=C(OCC(=O)N1CCCCCC1)c1ccc([N+](=O)[O-])cc1Cl | 20.3% (inactive) |
| OC(COc1ccc(OCc2ccccc2)cc1)CN1CCCCC1 (centres undefined) | 3.57% (inactive) |
| Cc1ccccc1OCc1nnc(SCC(=O)NCc2ccco2)n1C | -6.74% (inactive) |
| Cc1ccc(S(=O)(=O)NC(CC(C)C)C(=O)Nc2nccs2)cc1 (centres undefined) | -11.9% (inactive) |
| COc1ccccc1NCC(O)Cn1c2ccccc2c2ccccc21 (centres undefined) | 2.53% (inactive) |
| COc1ccc(CCNCC(O)Cn2ccc3ccccc32)cc1OC (centres undefined) | -9.67% (inactive) |
| CC(C)N(Cc1cc2ccccc2[nH]c1=O)C(=O)c1cccnc1 | -8.2% (inactive) |
| COc1ccc(S(=O)(=O)N2C(=O)/C(=C3\SC(N)=NC3=O)c3ccccc32)cc1 | -3.28% (inactive) |
| COc1ccc2nc(/N=C/c3c(C)[nH]n(-c4ccc(C)cc4C)c3=O)sc2c1 | 6.1% (inactive) |
| CCCCOc1ccc(-c2nc(/C=N/c3nccs3)c(O)o2)cc1 | 25.4% (inactive) |
| COc1ccc2nc(/N=C/c3c(C)[nH]n(-c4ccc(C)cc4)c3=O)sc2c1 | 33% (inactive) |
| Oc1oc(-c2ccccc2)nc1/C=N/c1nccs1 | -8.45% (inactive) |
| Cc1ccccc1CN1CCN(c2ccc(Cl)cc2)CC1 | 6.57% (inactive) |
| N/C(=N\OS(=O)(=O)c1ccc(Cl)cc1)c1cccnc1 | -1.48% (inactive) |
| Cc1nn2c(N)c(C#N)cnc2c1-c1ccccc1 | -6.08% (inactive) |
| COCc1nn2c(N)c(C#N)cnc2c1-c1ccccc1 | 4.73% (inactive) |
| O=C(NCCc1c[nH]c2ccccc12)c1cnccn1 | 2.35% (inactive) |
| O=[N+]([O-])c1ccc(C(O)C(CO)NC(=S)Nc2ccccc2)cc1 (centres undefined) | -0.74% (inactive) |
| Cc1ccc(NC(=S)NC(CO)C(O)c2ccc([N+](=O)[O-])cc2)cc1 (centres undefined) | -9.71% (inactive) |
